Measured values as given in PubChem BioAssay (NCI).
The panel holds about 83,000 compounds, 20% with a hit somewhere; the sample as a whole holds those more often.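 Interpretation: 100, growth as untreated; towards 0, rising growth inhibition; 0, no net growth; 0 to -100, cell death. Compounds scoring below 10 were considered active.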 Calls of active or inactive are those of the source.

Test system: OVCAR-8 ovarian
Experiment: NCI-60 one-dose screen, 48 h (100 = growth as untreated, 0 = no growth, -100 = all killed)
Conditions: 10 µM unless noted

SMILES	growth
COC(=O)[C@]12CC[C@@H](C)[C@H](C)[C@@H]1C1=CC[C@@H]3[C@@]4(C)C[C@@H](OC(C)=O)[C@H](O)[C@@](C)(COC(C)=O)[C@@H]4[C@H](O)C[C@@]3(C)[C@]1(C)CC2	-53.7% (active)
N#Cc1c(-c2ccco2)nc2c(c(-c3ccccc3)nn2-c2ccccc2)c1-c1ccc(O)cc1	55.2% (inactive)
CC(=O)c1c(C)[nH]c(-c2nc3ccc(N4CCN(C)CC4)cc3[nH]2)c1-c1ccc2c(c1)OCCO2	48.2% (inactive)
COc1ccc(C(=O)c2ccc(C)cc2)c(OC)c1OC	90.4% (inactive)
C[C@H]1OC(=O)/C=C/[C@@H](O)[C@@H](O)CCCCCCCC[C@@H]1O	89.6% (inactive)
COc1ccccc1-n1cnc(N)c1C(=O)c1cc(OC)c(OC)c(OC)c1	61.8% (inactive)
COc1ccc(/C=C(\C#N)c2cc3ccccc3n2S(C)(=O)=O)cc1	95.9% (inactive)
Cc1cccc2c1NC(=O)[C@@]21[C@H](C(=O)c2ccccc2)[C@]2(C(=O)Nc3ccccc32)[C@H]2CCCN21	-17.2% [100 µM] (active)
N=c1ccc2nc3c(cc(N)c4ccccc43)oc-2c1	-54.1% (active)
COc1cccc(-c2nn(-c3ccccc3)cc2-c2ccnc(NCCCNS(=O)(=O)c3ccc(Br)cc3)c2)c1	47.9% (inactive)
Cc1ccc(-c2nn(Cc3cn(-c4cc(C)nc5ccccc45)nn3)c3ncnc(N)c23)cc1	62.5% (inactive)
COc1ccc2c(c1)c1nc3cc(C)c(C)cc3nc1n2CCN(C)C	6.83% (active)
CC(=O)n1c(/C(C#N)=C/c2ccc(N(C)C)cc2)cc2ccccc21	40.3% (inactive)
C[C@H]1[C@H]2C3=CC[C@@H]4[C@@]5(C)C/C(=C/c6ccco6)C(=O)C(C)(C)[C@@H]5CC[C@@]4(C)[C@]3(C)CC[C@@]2(C(=O)N2CCOCC2)CC[C@@H]1C	54.7% (inactive)
Fc1ccc(Nc2ccc3c(OCCCN4CCOCC4)cccc3n2)cc1F	117% (inactive)
COc1cccc(-c2nn(-c3ccccc3)cc2-c2ccnc(NCCNS(=O)(=O)c3ccc(C(F)(F)F)cc3)c2)c1	15.7% (inactive)
Cn1cnc2c1c(=O)n(CCC(=O)Nc1ccc(F)cc1)c(=O)n2C	102% (inactive)
COCCNC1=C(Cl)C(=O)c2ccccc2C1=O	89.5% (inactive)
CCCCn1c(-c2ccc(O)cc2)cn2c3c(=O)[nH]c(=O)n(C)c3nc12	91.7% (inactive)
Cc1ccc(N(CC(=O)Nc2ccc(S(=O)(=O)NC3CCN(C)CC3)cc2)S(=O)(=O)c2ccc(Cl)cc2)cc1	96.2% (inactive)

SMILES	growth
CC(=O)OC[C@]12CC[C@@H](/C(C)=N/O)[C@@H]1[C@H]1CC[C@@H]3[C@@]4(C)CCCNC(C)(C)[C@@H]4CC[C@@]3(C)[C@]1(C)CC2	73.3% (inactive)
Clc1ccc(Cn2cc(-c3nc4ccc(Br)nc4n3Cc3ccc(Cl)cc3)c3cccnc32)cc1	77.2% (inactive)
CN1CCN(CCOc2ccc(-c3cnc4c(-c5cccc(F)c5)cnn4c3)cc2)CC1	69.8% (inactive)
CN1CCN(c2nc(-c3csc(-c4cccs4)n3)cc3ccccc23)CC1	75.6% (inactive)
CCN(CC)CCCCCCNc1ccnc2cc(Cl)ccc12	117% (inactive)
CCCCCCCC(=O)SCC/C=C/[C@@H]1CC(=O)NCc2cccc(n2)CN(Cc2ccc(Cl)cc2)CC(=O)N[C@@H](C(C)C)C(=O)O1	-0.619% (active)
c1cc(N2CCCC2)c2nc(-c3[nH]ncc3Nc3ncnc4[nH]ccc34)[nH]c2c1	1.75% (active)
COc1ccc(C2=NN(c3nc(-c4ccc(OC)cc4)c(C#N)c(=O)n3C)C(=O)CC2)cc1	101% (inactive)
Cc1ccc(S(=O)(=O)Nc2ccc(-c3cc(-c4cccc(F)c4)c(C#N)c(N)n3)cc2)cc1	7.02% (active)
CC(C)(C)c1ccc(OCCCCCCCN2CCNCC2)cc1	71.3% (inactive)
COC(=O)CNc1nc(N(C)O)nc(N(C)O)n1	34.3% (inactive)
COc1cc2ncnc(Nc3ccc(Oc4ccnc(C)c4)c(C)c3)c2cc1NC(=O)CC1CCSS1 (centres undefined)	25.4% (inactive)
C=C(C)[C@@H]1CC[C@]2(C)[C@H](CC[C@@H]3[C@H]4[C@H]5OC[C@@]4(CCC5(C)C)CC[C@]32C)[C@@]1(C)CCCN	57.8% (inactive)
c1ccc(-c2nc(Nc3ccc(-c4nc5ccccc5[nH]4)cc3)nc(N3CCOCC3)n2)cc1	-50.4% (active)
CCOC(=O)C1OC1(c1ccccc1)c1ccccc1 (centres undefined)	99.6% (inactive)
CCN1CCN(C(=O)[C@@]2(C)CC[C@]3(C)CC[C@]4(C)C(=CC(=O)[C@@H]5[C@@]6(C)CC[C@H](OCCC#N)C(C)(C)[C@@H]6CC[C@]54C)[C@@H]3C2)CC1	90.5% (inactive)
O=S(=O)(NCCNc1cc(-c2cn(-c3ccccc3)nc2-c2cccc(O)c2)ccn1)c1cccc(F)c1	34.2% (inactive)
N#CC1=C(N)Oc2ccc3ccccc3c2C1c1ccccc1 (centres undefined)	49.8% (inactive)
COc1ccc(-c2cc(=O)oc3ccc(Cl)cc23)cc1F	20.3% (inactive)
